In all, about 360,000 compounds went through this assay and about 3,500 (0.97%) were called active. The sample holds actives, similar compounds and a random draw of the others, so the mix is not that of the screen. Unmarked numbers belong to inactive results.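 Rule for the calls: active = activation above a per-plate cutoff, the mean activation of sample wells on that plate plus 3 SD (cut at about 8% in these data); inactive = the rest.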

For this experiment, the target named is Melanocortin receptor 4 (Homo sapiens) (UniProt P32245). The experiment is described as follows: MC4R agonists recruiting beta-arrestin, primary screen, cell-based, luminescence, agonist arm of biased-ligand search (AID 540308). The following applies: U2OS MC4R beta-arrestin complementation, at 8.9 µM, hits give high values, percent of melanotan II response, DMSO zero.
Sequence of Melanocortin receptor 4 (Homo sapiens) (P32245 whole entry, looked up): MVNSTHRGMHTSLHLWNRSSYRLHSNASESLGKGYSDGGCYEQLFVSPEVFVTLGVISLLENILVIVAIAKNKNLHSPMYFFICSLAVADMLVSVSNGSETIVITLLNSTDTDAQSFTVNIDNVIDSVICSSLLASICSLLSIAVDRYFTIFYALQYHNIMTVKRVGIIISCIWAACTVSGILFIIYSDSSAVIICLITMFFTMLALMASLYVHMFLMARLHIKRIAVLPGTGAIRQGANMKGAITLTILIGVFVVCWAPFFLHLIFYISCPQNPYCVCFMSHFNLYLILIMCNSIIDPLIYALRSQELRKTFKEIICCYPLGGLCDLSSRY
`CC1(C(=O)O)CCN1C(=O)/C=C/c1ccccc1` (configuration not stated): the activation was 0.27%.

As for `Cc1ccc(-n2cc3ccc([N+](=O)[O-])cc3n2)cc1`, the activation is 16.1% (active).

With `COc1ccc(CC(=O)Nc2c(C(N)=O)oc3ccccc23)cc1`, the activation was -1.72%.

For the compound `CCN(C(=O)CSc1nnc(-c2ccncc2)o1)c1ccccc1`, the activation is 0.57%.

With `CC1(C(=O)Nc2cccc(Oc3ccccc3)c2)CCN1Cc1ccccc1Cl` (configuration not stated), the activation is -1.51%.

Turning to `O=C(NNc1cc(Cl)ccc1Cl)c1cccnc1Cl`, the activation is -2.02%.

As for `Cc1ccc(-n2nc3cc(C)c(NC(=O)c4cccnc4)cc3n2)cc1`, the activation was 2.16%.

On to `CC(=O)Nc1cnc(-c2ccc(O)cc2C)cn1`, for which the activation is -2.1%.

For `OC(c1ccccc1)c1nc(-c2cnc3ccccc3c2)cs1` (configuration not stated), the activation is -1.73%.

In the case of `Cc1cccc(/C(N)=N/OC(=O)c2ccccc2Cl)c1`, the activation is -0.56%.

In the case of `O=C(CCCCCn1c(=S)[nH]c2cc3c(cc2c1=O)OCO3)N1CCN(c2ccc(F)cc2)CC1`, the activation was 13.7% (active).

For `Cc1ccc(S(=O)(=O)N2CCC(C(=O)OCC(=O)N(C)c3ccccc3)CC2)cc1C`, the activation was -3.84%.

Take `Cc1cccc(-c2cnc(C(O)c3ccc4ccccc4c3)[nH]2)c1` (configuration not stated): the activation is 3.46%.

On to `CCc1ccc(Nc2ncc3c(n2)CC(c2ccco2)CC3=O)cc1` (configuration not stated), for which the activation was 9.92% (active).

For `COc1ccc(NC(=O)C2Cc3c(-c4ccc(Cl)cc4)ccnc3O2)cc1` (configuration not stated), the activation was 2.27%.

In the case of `Cc1c(-c2ccccc2)n[nH]c1C(=O)N=Nc1c(O)[nH]c2ccccc12`, the activation was 17.7% (active).

Consider `CCOC(=O)c1nn(-c2ccccc2F)c2nc(Nc3ccccc3)cc(=O)n12`, for which the activation is 10.2% (active).

Consider `Cc1nc(C(F)(F)F)ccc1C(=O)N1CCC1(C)C(=O)NS(=O)(=O)c1ccc(F)cc1F` (configuration not stated), for which the activation is 1.24%.

On to `O=C(Nc1nnc([C@H]2C[C@H](O)[C@@H](CO)O2)s1)c1cccc(Cl)c1`, for which the activation is 0.51%.

As for `CC(=O)Nc1cc(-c2ccc(N3CCN(C)CC3)cc2)cn2c(-c3cccc(C(=O)N(C)C)c3)cnc12`, the activation was 0.62%.

With `COc1cccc(-c2cc3nc(NCCOc4ccccc4Cl)n(C)c(=O)c3s2)c1`, the activation is 2.56%.

Take `N#C/C(=C(/O)COC(=O)COc1ccc(Cl)cc1)c1nc2ccccc2[nH]1`: the activation was 14.5% (active).

Consider `COCCNc1nnc(SCC(=O)NNC(=O)c2ccco2)s1`, for which the activation was -0.17%.

On to `OC[C@@H]1CN(Cc2cccs2)C[C@H](n2cnc3c(Nc4ccccc4)ncnc32)O1`, for which the activation is 0.44%.

With `Cc1ccc(CN2C(=O)CCC2C(=O)NCCCN2CCCCC2C)cc1` (configuration not stated), the activation is -0.33%.

For the compound `O=C(CN1CCN(Cc2ccccc2)CC1)NC(c1ccccc1)c1ccccc1`, the activation is 1.85%.

As to `CC(C)(C)C(=O)Nc1ccc(C(=O)N/N=C/c2ccccc2OC(=O)c2ccc(Cl)cc2Cl)cc1`, the activation is -0.61%.

As to `Cc1ccccc1S(=O)(=O)NC(=O)C1(C)CCN1C(=O)C1(c2ccc(Cl)cc2)CC1` (configuration not stated), the activation was 0.06%.

`C=CCn1c(CNC(=O)c2ccco2)nnc1SCC(=O)c1ccc(OC)cc1`: the activation is -1.26%.

Regarding `Fc1ccccc1COc1ccccc1CNCc1ccncc1`, the activation is -1.5%.

As for `CN1CCC(CN)(N2CCN(c3ccccc3)CC2)CC1`, the activation is 0.54%.

As to `CC(=O)c1ccc(Nc2nc(C(N)c3ccccc3)cs2)cc1` (configuration not stated), the activation was 1.43%.

On to `CCOC(=O)c1c(NC(=O)CNC2CCCc3ccccc32)sc(C(N)=O)c1C` (configuration not stated), for which the activation is 8.65% (active).

With `Cc1ccc(C(NC(=O)C2CCN(CCOc3ccc(Cl)cc3Cl)CC2)c2ccccn2)cc1` (configuration not stated), the activation was 4.91%.

Regarding `COc1cccc(-c2cc3nc(NCc4ccccc4OC)n(C)c(=O)c3s2)c1`, the activation is 6.31%.

With `O=C(CCN1CCCCC1)N=Nc1c(O)[nH]c2ccccc12`, the activation is -1.11%.

On to `CC(=O)c1ccc(NC(=O)c2sc3nc4n(c(=O)c3c2C)CCCCC4)cc1`, for which the activation was -2.88%.

With `COc1ccc(C(=O)N2CCCCC2c2cc(C(=O)Nc3ccc(F)c(Cl)c3)no2)cc1` (configuration not stated), the activation is 2.26%.

For the compound `CCc1nc2ccc(C(=O)Nc3ccc(OC)c(OC)c3)cn2c1N(C)C(=O)c1cccc(OC)c1`, the activation was -1.68%.

As for `CC1(C(=O)NS(=O)(=O)Cc2cccc(Cl)c2)CCN1C(=O)Cc1ccc(Cl)cc1Cl` (configuration not stated), the activation is 1.12%.

`COc1ccc(C(N)c2csc(NC(=O)Nc3cccc(C(F)(F)F)c3)n2)cc1` (configuration not stated): the activation was 9.99% (active).

For `CC(C)C(=O)Nc1c(C(=O)c2ccc(F)cc2)oc2ccccc12`, the activation was 1.16%.

Take `CC(=O)NC(c1ccccc1)c1nc(-c2cccc(C(C)C)c2)cs1` (configuration not stated): the activation was -1.73%.

Regarding `CC(C)(C)c1nnc2sc(SCC(O)=C(C#N)c3nc4ccccc4[nH]3)nn2c1=O`, the activation was -0.79%.

With `N#CC(=C1SC=CS1)c1nc(-c2ccccc2)cs1`, the activation is 30.3% (active).

Take `O=C(NCc1cccc(C(F)(F)F)c1)c1ccc2sc(COCCO)nc2c1`: the activation is -1.45%.

Regarding `CCN1C[C@@H]2[C@@H]3C(=O)N(Cc4ccccc4)C(=O)[C@@H]3[C@](Cc3ccccc3)(C(=O)OC)N2C1=NC1CCCCC1`, the activation is 13.2% (active).

Regarding `O=C(c1cn(-c2ccccc2)nc1-c1cccnc1)N1CCN(S(=O)(=O)c2ccccc2F)CC1`, the activation is -2.08%.

Regarding `CCCNC(=O)C1(C)CCN(C(=O)c2cc(F)ccc2C)C1` (configuration not stated), the activation is -0.94%.

With `CC1(C(=O)NS(=O)(=O)c2ccc(Cl)cc2)CCN1C(=O)CC1CCCC1` (configuration not stated), the activation was 1.72%.

Consider `CC(=O)c1cccc(-c2cnc3c(NC=O)cc(-c4cccc(C(=O)N(C)C)c4)cn23)c1`, for which the activation is 6.06%.

As to `Cc1nc(C(F)(F)F)ccc1C(=O)N1CCC1(C)C(=O)NS(=O)(=O)c1ccccc1Cl` (configuration not stated), the activation is -1.94%.

Turning to `Oc1c(Br)cc(/C=N/NC(=S)NCC2CCCO2)cc1Br` (configuration not stated), the activation was -1.36%.

For `COc1ccccc1N1CCN(C(=O)c2cn(-c3ccccc3)nc2-c2cccnc2)CC1`, the activation is 0.24%.

With `Cc1ccccc1N/N=C/c1ccc(N2CCOCC2)cc1`, the activation is -1.27%.

For the compound `CC(C)CNS(=O)(=O)c1ccc(CCC(=O)NCc2ccc(Cl)cc2)cc1`, the activation was 0.27%.

For `Clc1ccc(-c2cccc3nccn23)cc1`, the activation is -0.44%.

For `CCn1c(C(O)c2cc(OC)ccc2OC)nc2ccccc21` (configuration not stated), the activation was -1.32%.

For the compound `CCNC(=O)C1(C)CCCN(Cc2noc(-c3ccccc3OC)n2)C1` (configuration not stated), the activation was 0.8%.

For `Cc1nn2cc(-c3ccc(Cl)cc3)cnc2c1Br`, the activation is 13.2% (active).

On to `O=C(Nc1nc(-c2ccc(-c3ccccc3)cc2)cs1)c1cnccn1`, for which the activation is 25.9% (active).

In the case of `O=C(Nc1ccc(Cl)cc1)c1csc([C@@H]2O[C@H](CO)[C@H](O)[C@H](O)[C@H]2O)n1`, the activation is -0.59%.

In the case of `Cc1ccc(C(=O)Nc2ccc(NC(=O)c3cccs3)cc2)c(C)c1`, the activation was 13.3% (active).

Turning to `OC[C@@H]1CN(Cc2ccc(-c3ccccc3)cc2)C[C@H](n2cnc3c(NC4CCCC4)ncnc32)O1`, the activation was 5.7%.

Regarding `Oc1ccccc1N1CCN(c2ncnc3sc(-c4ccccc4)cc23)CC1`, the activation was 14.4% (active).

As to `c1cc(-c2ccc3[nH]ccc3c2)n2ccnc2c1`, the activation is -0.92%.

For `Cc1ccc(NC(=O)O/N=C/c2cccc([N+](=O)[O-])c2)cc1`, the activation was -5.02%.

Consider `CCCOc1ccc(/C=N/NC(=O)C2CC2)c(OCCC)c1`, for which the activation was 0.66%.

For the compound `OC(c1cc(Cl)cc(Cl)c1)c1ncc(-c2ccccc2C(F)(F)F)[nH]1` (configuration not stated), the activation was -0.63%.

In the case of `Cc1ccc(C2(C(F)(F)F)N=C3Sc4cc(C)cc(C)c4N3C(=O)N2)cc1` (configuration not stated), the activation is -0.99%.

For the compound `CC(=O)Nc1cccc(-c2cc(NC(C)=O)c3ncc(-c4ccccc4)n3c2)c1`, the activation is 6.05%.

In the case of `O=C(OC12CC3CC(CC(C3)C1)C2)c1ccc(NCc2cc(O)ccc2O)cc1`, the activation is 18.7% (active).

`Cc1ccc(S(=O)(=O)NCCC(=O)NCc2ccc(Cl)cc2)cc1C`: the activation is -1.43%.

For `Cc1cc(OCc2cc(C(=O)NCc3cc(C(C)C)no3)no2)cc(C)c1Cl`, the activation was 10% (active).

As for `COc1cc(/C=N/NC(=O)Nc2ccccc2)ccc1OCCOc1ccccc1C`, the activation is 21.2% (active).

On to `COCCN(CCOC)S(=O)(=O)c1ccc(C(=O)Nc2nc3c(s2)CCc2ccccc2-3)cc1`, for which the activation is 15.6% (active).

With `Cc1c(C(=O)NCc2ccc(C#N)cc2)sc(=O)n1Cc1ccc(C(=O)N(C)C)cc1`, the activation is 1.47%.

Consider `CC(=O)c1sc(NC(=O)CCCOc2ccccc2C)nc1C`, for which the activation was 9.6% (active).

As for `Cc1ccc(S(=O)(=O)N(C)C)cc1NC(=O)COC(=O)c1c(C)noc1C`, the activation is -0.85%.

As for `CCCNC(=O)c1cc(C2CCCCN2S(=O)(=O)c2cn(C)cn2)on1` (configuration not stated), the activation was -0.95%.

On to `Cc1ccoc1C(=O)Nc1cccc(Oc2ccccc2)c1`, for which the activation was 0.82%.

Regarding `Cc1cc(C(=O)N2CCCC2(C)C(=O)O)c(C)o1` (configuration not stated), the activation is -0.89%.

In the case of `CCc1nc2ccc(C(=O)N3CCC(O)(Cc4ccccc4)CC3)cn2c1N(C)C(=O)Cc1ccccc1`, the activation was -0.81%.

Turning to `COc1ccc(-n2cc(-c3ccccc3)c3c(=S)nc[nH]c32)cc1`, the activation was 2.91%.

Consider `CCCCNC(=O)CSc1nc2n[nH]c(C)c2c(=N)n1-c1cccc(Cl)c1C`, for which the activation is -1.55%.

For `CCN(CC)C(=O)C1CCCN(Cc2cccc(Cl)c2)C1` (configuration not stated), the activation was -1.07%.

Take `CN(C(=O)CN1CCN(c2cc(-c3ccc(OCc4ccccc4)cc3)ncn2)CC1)c1ccccc1`: the activation was -0.62%.

Turning to `COc1cc(NC(=O)c2ccccc2)c(OC)cc1NC(=O)Cc1ccccc1`, the activation is -1.99%.

Consider `CCOC(=O)C1CCCN(C(=O)c2cc(-c3cccs3)oc2C)CC1` (configuration not stated), for which the activation was 1.53%.

Turning to `CCCCC(=O)N(C)c1c(CC)nc2c(OCc3ccc(S(C)(=O)=O)cc3)cccn12`, the activation is 0.14%.

`CCCNC(=O)c1cc(C2CCCN(C(=O)c3ccc4c(c3)CCO4)C2)on1` (configuration not stated): the activation was -0.64%.

In the case of `COc1ccc(-c2noc(COc3ccc(Cl)c(C)c3)n2)cc1`, the activation is 9.56% (active).

(Values after PubChem BioAssay AID540308 (The Scripps Research Institute Molecular Screening Center, 2011).)
